Screens as filed in PubChem.
Only some compounds are listed: those with a hit (about 7.8% of all), similar ones and a draw of the others.
HCV inh – qHTS Assay for Inhibitors of Hepatitis C Virus (HCV). 340,000 compounds, 3.4% hits. Huh7.5.1 HCVcc-Cre infection, luciferase reporter, 44 h. AID 651820, 2012. Potency, µM (titrated, usually from 41.8 µM), for inactives: top-dose activity change, negative = inhibition, most hits filed as inhibitors; active = well fitted inhibition curve with a large enough effect; inconclusive = small, poorly fitted or top-dose-only effect, or another doubt; inactive = no such curve, though single readings can be large or run the other way; note: potency is the fitted concentration of half-maximal effect
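Compounds are dispensed onto cells plated 4 h earlier at 1,000 per well, with HCVcc-Cre virus (about 0.5 moi) added next. Following 44 h of culture, luminescent signal is measured for 15 sec after 15 min with substrate at room temperature.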
Vaccinia Venus – qHTS for Stage-Specific Inhibitors of Vaccinia Orthopoxvirus: Venus Reporter Primary qHTS; Vaccinia virus Venus reporter expression, fluorescence; 330,000 compounds, 0.46% hits; Potency, µM (top dose mostly 36.5 µM), inactives show at the top dose activity change, negative = inhibition, usual class: inhibitors; calls by dose curve; tested in A549 cells; note: potency is the fitted concentration of half-maximal effect; nearly all actives have a fitted effect of over 30% in size
HCMV antiviral – qHTS Assay for inhibitors of the human cytomegalovirus (HCMV) | HFF cells, HCMV-luciferase reporter, 72 h; stronger effect = lower value | activity change, negative = inhibition, % at 57.5 µM | 410,000 compounds, 4.5% hits | AID 1259415, 2018; in the data active = activity change below about -60%; inconclusive = no clear call, values can overlap the other calls; inactive = above about -39%
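After 16 h attachment at 37C, HFF cells received test compound and HCMV-luciferase (1 PFU/cell); reporter luminescence read 72 h later, data normalized against buffer-only and known inhibitor Salinomycin.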
Vaccinia mCherry – qHTS for Stage-Specific Inhibitors of Vaccinia Orthopoxvirus: mCherry Reporter Primary qHTS; Vaccinia virus mCherry reporter infection, fluorescence; Potency, µM (series often up to 36.5 µM), inactives show top-dose activity change, negative = inhibition, hits mostly inhibitors; 310,000 compounds, 0.63% hits; AID 720579, 2013; calls by dose curve; tested in A549 cells; note: potency is the fitted concentration of half-maximal effect; nearly all actives have a fitted effect of over 35% in size
LASV entry inh – qHTS for Inhibitors of binding or entry into cells for Lassa Virus; Lassa virus pseudotype entry inhibition, cell reporter; Potency, µM (doses to about 37.9 µM), for inactives: top-dose activity change, negative = inhibition, usual class: inhibitors; 300,000 compounds, 1.2% hits; AID 540256, 2011; calls by dose curve; tested in HEK293 cells; note: potency is the fitted concentration of half-maximal effect; nearly all actives have a fitted effect of over 50% in size
MARV entry inh – qHTS for inhibitors of binding or entry into cells for Marburg Virus; AID 540276, 2011; Marburg virus pseudotyped entry inhibition, cell reporter; Potency, µM (titrated, usually from 37.8 µM), without a hit: at the top dose activity change, negative = inhibition, usual class: inhibitors; 300,000 compounds, 1.8% hits; calls by dose curve; tested in HEK293 cells; note: potency is the fitted concentration of half-maximal effect
* marks the source's active call; other numbers are inactive results; [ ] = dose if it differs, or a comment. % is set by controls: 0 for no effect and ±100 for the full control effect.

Results for Cc1ccc(C(=O)CC2(O)C(=O)N(Cc3ccccc3Cl)c3ccccc32)o1 (stereo not drawn) ?
HCV inh: -8%; Vaccinia Venus: -16%; HCMV antiviral: -24; Vaccinia mCherry: -24%; LASV entry inh: -9%; MARV entry inh: -11%

How did COc1ccccc1CN1C(=O)C(=O)c2cccc(C)c21 do in these assays?
Vaccinia Venus: -7%; HCMV antiviral: 51; Vaccinia mCherry: -14%; LASV entry inh: 27%[46.1 µM]; MARV entry inh: 10%[46.1 µM]

What do the screens show for `O=C(C#Cc1ccccc1)c1ccc([N+](=O)[O-])cc1`?
HCV inh: inconclusive; Vaccinia Venus: -11%; HCMV antiviral: -88*; Vaccinia mCherry: inactive; LASV entry inh: inconclusive; MARV entry inh: -21%

How did Cc1cc(=O)[nH]c2ccc(O)cc12 do in these assays?
Vaccinia Venus: -16%; Vaccinia mCherry: -14%

What do the screens show for `Cc1ccccc1N(C(=O)c1snc(C(N)=O)c1N)C(C(=O)NCc1ccccc1)c1ccc(O)cc1` (stereo not drawn)?
HCV inh: 5.6µM*; Vaccinia Venus: -14%; HCMV antiviral: 18; Vaccinia mCherry: inactive; LASV entry inh: inconclusive; MARV entry inh: inconclusive

Results for O=C(Nc1ccccc1F)Nc1ccccc1F ?
HCV inh: -7%; HCMV antiviral: -25

Results for O=C(CCSc1nc2ccccc2s1)N/N=C/c1c(O)ccc2ccccc12 ?
HCV inh: 3.2µM*; HCMV antiviral: -99*; LASV entry inh: inconclusive; MARV entry inh: inconclusive

What do the screens show for `CCCCCCCOc1ccc(OC(=O)c2cccnc2)cc1`?
HCV inh: inconclusive; Vaccinia Venus: 6%; HCMV antiviral: -6; Vaccinia mCherry: -1%; LASV entry inh: -30%; MARV entry inh: -23%

Results for O=S(=O)(O)c1ccc(N=Nc2ccccc2)cc1 ?
HCV inh: 25%; Vaccinia Venus: -17%; HCMV antiviral: -3; Vaccinia mCherry: inactive; LASV entry inh: 19%[46.1 µM]; MARV entry inh: 14%[46.1 µM]

Results for Cc1cc(C)n(C(C)CC(=O)Nc2cccc(C#N)c2)n1 (stereo not drawn) ?
Vaccinia Venus: -4%; HCMV antiviral: -9; Vaccinia mCherry: -2%; LASV entry inh: inconclusive

How did CN(C)c1ccc(NC(=O)CN2C(=O)c3ccccc3Sc3ccc(C(=O)N4CCCC4)cc32)cc1 do in these assays?
Vaccinia Venus: -15%; HCMV antiviral: 11; Vaccinia mCherry: -5%; LASV entry inh: -8%[46.1 µM]

Results for COc1ccc(-c2nc3c4ccccc4ccn3c2CN2CCCCC2)cc1OC ?
HCV inh: 11µM*; HCMV antiviral: 1

What do the screens show for `CCCN1CCN(C(=O)c2cnn(-c3ncc4c(n3)-c3ccccc3CCC4)c2COC)CC1`?
Vaccinia Venus: -14%; Vaccinia mCherry: -24%

What do the screens show for `CCN(CC)CCNC(=O)CSc1c2c(nc3cc(Cl)ccc13)CCCC2`?
HCV inh: 10µM*; Vaccinia Venus: -16%; HCMV antiviral: -99*; Vaccinia mCherry: -2%

What do the screens show for `COc1ccc(Br)cc1CN(C)C(C)C(=O)Nc1cc([N+](=O)[O-])ccc1OC` (stereo not drawn)?
HCV inh: inconclusive; Vaccinia Venus: 1%; HCMV antiviral: 25; Vaccinia mCherry: -3%; LASV entry inh: -2%; MARV entry inh: 14µM*

What do the screens show for `Cc1cccc(C(=O)N2CCCC(c3nc(-c4ccc(F)cc4)no3)C2)c1` (stereo not drawn)?
HCV inh: 13µM*; Vaccinia Venus: -16%; HCMV antiviral: 7; Vaccinia mCherry: -27%; LASV entry inh: -7%; MARV entry inh: -6%

How did c1ccc(-c2nc3cc4ccccc4cc3[nH]2)nc1 do in these assays?
HCV inh: inconclusive; Vaccinia Venus: -28%; HCMV antiviral: -20; Vaccinia mCherry: -18%; LASV entry inh: 2.2µM*; MARV entry inh: inconclusive

Results for CCc1ccc(-n2nc(C)c3c(C)cc(=O)n(CC(=O)Nc4ccc(OC)c(OC)c4)c32)cc1 ?
Vaccinia Venus: 4%; HCMV antiviral: 37; Vaccinia mCherry: -12%; LASV entry inh: 2%[46.1 µM]

What do the screens show for `Cc1cc(C)c(Cn2c(C(O)c3ccccc3)nc3ccccc32)c(C)c1` (stereo not drawn)?
Vaccinia Venus: -21%; HCMV antiviral: inconclusive; Vaccinia mCherry: -10%; LASV entry inh: inconclusive; MARV entry inh: inconclusive

How did CCN(Cc1ccccc1)C(=O)c1[nH]c2ccc(OC)cc2c1C do in these assays?
HCV inh: 2%; Vaccinia Venus: -19%; HCMV antiviral: -18; Vaccinia mCherry: -14%; LASV entry inh: -44%[46.1 µM]; MARV entry inh: 1%[46.1 µM]

Results for CCCNc1c(NS(=O)(=O)c2c(F)c(F)c(F)c(F)c2F)c(=O)oc2ccccc12 ?
HCV inh: 8%; Vaccinia Venus: inconclusive; HCMV antiviral: -16; Vaccinia mCherry: 5µM*

How did c1ccc(CNc2nc(-c3ccccc3)nc3ccccc23)cc1 do in these assays?
HCV inh: inconclusive; Vaccinia Venus: -23%; HCMV antiviral: inconclusive; Vaccinia mCherry: -13%; LASV entry inh: 22%[46.1 µM]; MARV entry inh: inconclusive

How did O=C(NCCO)C(=O)Nc1c2c(nn1-c1ccc(F)cc1)CSC2 do in these assays?
Vaccinia Venus: 0%; HCMV antiviral: 2; Vaccinia mCherry: -6%; LASV entry inh: -11%[46.1 µM]

What do the screens show for `O=C(Nc1ccccc1)C1Cc2c(-c3cccc(F)c3)ccnc2O1` (stereo not drawn)?
Vaccinia Venus: -8%; HCMV antiviral: -31; Vaccinia mCherry: 14%

How did Cc1ccc(CNC(=O)CN(Cc2cccs2)C(=O)C2(C)CC(=O)N=C3C=CC=CN32)cc1 (stereo not drawn) do in these assays?
HCV inh: -2%; Vaccinia Venus: -5%; HCMV antiviral: -77*; Vaccinia mCherry: -8%; LASV entry inh: 8%; MARV entry inh: 4%

How did COc1ccc(-c2oc3ccccc3c2C#CC(C)(C)O)cc1 do in these assays?
HCV inh: 7.9µM*; Vaccinia Venus: -29%; HCMV antiviral: 1; Vaccinia mCherry: inconclusive
